# According to ChEMBL document CHEMBL5308504, “Tm Shift (DSF) assay results for EUbOPEN Chemogenomics Library” (2023):
# Values joined by “and” are separate entries in the source; they are usually repeats but may differ in a detail not shown here. Equal entries are not always repeated.
# Assays:
# Conditions in all cases: Compound concentration 20.0 uM, Protein concentration 2.0 uM, Result type QC Liability
# [1] = target: Tyrosine-protein kinase ABL1 (Homo sapiens) (UniProt P00519)
# [2] = target: Cyclin-dependent kinase 2 (Homo sapiens) (UniProt P24941)
# [3] = target: Casein kinase I isoform delta (Homo sapiens) (UniProt P48730)
# [4] = target: Glycogen synthase kinase-3 beta (Homo sapiens) (UniProt P49841)
# [5] = target: Mitogen-activated protein kinase 1 (Homo sapiens) (UniProt P28482)
# [6] = target: T1, Aurora kinase A (Homo sapiens) (UniProt O14965)
# T1 sequence (whole entry): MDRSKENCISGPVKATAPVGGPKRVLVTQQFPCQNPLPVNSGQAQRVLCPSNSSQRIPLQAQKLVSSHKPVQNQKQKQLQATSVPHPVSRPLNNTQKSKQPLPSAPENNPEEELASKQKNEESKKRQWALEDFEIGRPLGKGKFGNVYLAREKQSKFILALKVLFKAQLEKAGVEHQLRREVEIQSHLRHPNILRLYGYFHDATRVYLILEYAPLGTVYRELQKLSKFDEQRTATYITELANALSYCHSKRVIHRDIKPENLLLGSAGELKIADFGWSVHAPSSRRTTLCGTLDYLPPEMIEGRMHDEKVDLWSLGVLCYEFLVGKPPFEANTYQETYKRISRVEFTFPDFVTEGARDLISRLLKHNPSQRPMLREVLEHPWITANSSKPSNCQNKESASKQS
# Sequence of Casein kinase I isoform delta (Homo sapiens) (P48730 whole entry, looked up, canonical isoform): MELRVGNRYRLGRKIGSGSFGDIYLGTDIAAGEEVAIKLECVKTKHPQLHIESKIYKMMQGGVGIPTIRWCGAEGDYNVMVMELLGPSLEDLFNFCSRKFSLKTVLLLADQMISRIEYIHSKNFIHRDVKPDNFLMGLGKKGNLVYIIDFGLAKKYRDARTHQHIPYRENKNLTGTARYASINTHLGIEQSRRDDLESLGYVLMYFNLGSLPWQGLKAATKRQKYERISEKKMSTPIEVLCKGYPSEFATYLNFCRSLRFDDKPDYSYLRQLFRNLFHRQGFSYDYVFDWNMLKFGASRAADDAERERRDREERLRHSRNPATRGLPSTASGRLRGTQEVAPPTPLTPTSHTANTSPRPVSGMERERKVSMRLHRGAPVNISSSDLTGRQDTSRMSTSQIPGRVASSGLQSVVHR
# Sequence of Glycogen synthase kinase-3 beta (Homo sapiens) (P49841 whole entry, looked up): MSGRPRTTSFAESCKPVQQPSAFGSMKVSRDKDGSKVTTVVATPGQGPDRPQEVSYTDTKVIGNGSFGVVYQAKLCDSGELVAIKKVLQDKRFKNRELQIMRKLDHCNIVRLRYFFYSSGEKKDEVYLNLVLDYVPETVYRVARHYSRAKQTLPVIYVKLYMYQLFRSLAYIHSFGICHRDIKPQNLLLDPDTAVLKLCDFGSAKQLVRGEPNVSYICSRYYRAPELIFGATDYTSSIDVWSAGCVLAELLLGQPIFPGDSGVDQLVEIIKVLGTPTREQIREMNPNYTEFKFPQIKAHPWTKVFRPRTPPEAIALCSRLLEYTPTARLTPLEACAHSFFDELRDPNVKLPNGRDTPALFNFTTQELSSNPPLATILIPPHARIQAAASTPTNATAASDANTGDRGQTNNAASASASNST
# Sequence of Tyrosine-protein kinase ABL1 (Homo sapiens) (P00519 whole entry): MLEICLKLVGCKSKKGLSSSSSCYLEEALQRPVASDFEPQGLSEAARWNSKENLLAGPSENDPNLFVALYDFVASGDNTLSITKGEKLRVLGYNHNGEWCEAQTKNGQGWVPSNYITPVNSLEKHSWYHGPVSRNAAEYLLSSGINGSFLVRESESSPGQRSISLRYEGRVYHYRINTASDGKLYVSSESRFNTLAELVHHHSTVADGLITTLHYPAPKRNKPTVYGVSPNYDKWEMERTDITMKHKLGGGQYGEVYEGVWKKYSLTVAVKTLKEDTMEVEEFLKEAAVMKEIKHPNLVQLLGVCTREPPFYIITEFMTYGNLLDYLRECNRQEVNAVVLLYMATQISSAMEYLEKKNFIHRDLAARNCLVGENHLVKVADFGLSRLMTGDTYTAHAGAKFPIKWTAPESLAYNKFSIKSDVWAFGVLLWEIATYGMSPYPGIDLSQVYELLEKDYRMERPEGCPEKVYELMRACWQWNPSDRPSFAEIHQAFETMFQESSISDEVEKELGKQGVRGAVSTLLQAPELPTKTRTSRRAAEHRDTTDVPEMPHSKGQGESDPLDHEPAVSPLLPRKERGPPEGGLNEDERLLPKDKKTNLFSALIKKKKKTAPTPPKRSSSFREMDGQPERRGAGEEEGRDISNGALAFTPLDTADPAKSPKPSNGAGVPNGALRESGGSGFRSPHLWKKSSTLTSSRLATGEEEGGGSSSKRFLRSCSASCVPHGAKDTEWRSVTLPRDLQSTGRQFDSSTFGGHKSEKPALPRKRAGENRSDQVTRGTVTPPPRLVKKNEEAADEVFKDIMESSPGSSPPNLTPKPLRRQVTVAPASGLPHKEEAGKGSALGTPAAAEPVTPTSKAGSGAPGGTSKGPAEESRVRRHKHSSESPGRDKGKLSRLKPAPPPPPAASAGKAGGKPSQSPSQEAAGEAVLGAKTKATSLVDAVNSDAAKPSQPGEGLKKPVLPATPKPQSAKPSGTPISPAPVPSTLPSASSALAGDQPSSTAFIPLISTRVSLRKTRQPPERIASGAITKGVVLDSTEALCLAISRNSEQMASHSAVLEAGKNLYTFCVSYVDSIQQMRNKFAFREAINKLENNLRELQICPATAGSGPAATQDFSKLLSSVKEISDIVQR
# Sequence of Mitogen-activated protein kinase 1 (Homo sapiens) (P28482 whole entry): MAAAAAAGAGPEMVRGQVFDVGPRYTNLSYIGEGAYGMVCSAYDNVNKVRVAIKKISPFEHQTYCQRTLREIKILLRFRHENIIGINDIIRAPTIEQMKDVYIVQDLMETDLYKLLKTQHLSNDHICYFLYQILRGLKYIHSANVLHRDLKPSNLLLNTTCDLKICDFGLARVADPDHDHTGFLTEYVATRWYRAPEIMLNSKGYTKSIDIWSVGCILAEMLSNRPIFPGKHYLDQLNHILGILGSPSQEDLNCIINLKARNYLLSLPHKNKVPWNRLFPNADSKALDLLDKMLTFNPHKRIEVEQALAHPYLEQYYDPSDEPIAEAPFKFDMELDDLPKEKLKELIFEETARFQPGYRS
smiles,measurement,setting,value
Cc1cc(CN)cc(C)c1-c1ncn(C)c1-c1cncn1C,ΔTm,[1],0.16 °C
same,ΔTm,[2],-0.16 °C
same,ΔTm,[3],0.37 °C
same,ΔTm,[4],0.19 °C
same,ΔTm,[5],0.11 °C
same,ΔTm,[6],-0.37 °C
Cc1cn([C@@H](C)CC#N)c(=O)c2cc(Cn3nc(C(F)F)cc3Cl)nn12,ΔTm,[1],0.12 °C
same,ΔTm,[2],-0.57 °C
same,ΔTm,[3],-0.18 °C
same,ΔTm,[4],-0.66 °C
same,ΔTm,[5],0.18 °C
same,ΔTm,[6],-0.51 °C
Cc1c(NC(=O)c2ccc(C(C)(C)C)cc2)cccc1-c1cn(C)c(=O)c(Nc2ccc(C(=O)N3CCOCC3)cc2)n1,ΔTm,[1],0.18 °C
same,ΔTm,[2],-0.38 °C
same,ΔTm,[3],0.35 °C
same,ΔTm,[4],-2.28 °C
same,ΔTm,[5],-1.15 °C
same,ΔTm,[6],1.86 °C
NCCCc1c(C(=O)O)[nH]c2ccc(C(=O)Nc3ccccc3)cc12,ΔTm,[1],0.08 °C
same,ΔTm,[2],0.25 °C
same,ΔTm,[3],0.53 °C
same,ΔTm,[4],-0.39 °C
same,ΔTm,[5],0.25 °C
same,ΔTm,[6],-1.5 °C
CN(C1CCc2c(c3ccccc3n2CC(=O)O)C1)S(=O)(=O)c1ccc(F)cc1 (stereo not drawn),ΔTm,[1],0.59 °C
same,ΔTm,[2],0.46 °C
same,ΔTm,[3],-0.23 °C
same,ΔTm,[4],0 °C
same,ΔTm,[5],-0.11 °C
same,ΔTm,[6],0.35 °C
Cc1ccccc1Oc1cc(-n2c(=O)cc(C(F)(F)F)[nH]c2=O)c2ccccc2c1Cl,ΔTm,[1],-0.09 °C
same,ΔTm,[2],0.61 °C
same,ΔTm,[3],0.85 °C
same,ΔTm,[4],-1.52 °C
same,ΔTm,[5],-0.82 °C
same,ΔTm,[6],-1.95 °C
CCn1c(CNC(=O)c2nc(Cl)cnc2N)[n+](CC)c2ccc(C(=O)N(C)CCN(C)C)cc21,ΔTm,[1],0.14 °C
same,ΔTm,[2],0.44 °C
same,ΔTm,[3],0.35 °C
same,ΔTm,[4],-0.7 °C
same,ΔTm,[5],0.33 °C
same,ΔTm,[6],-0.18 °C
CCc1nc(C2CCC2)n2nc(-c3ccccc3)[nH]c(=O)c12,ΔTm,[1],0.18 °C
same,ΔTm,[2],1.98 °C
same,ΔTm,[3],0.4 °C
same,ΔTm,[4],1.45 °C
same,ΔTm,[5],0.11 °C
same,ΔTm,[6],1.13 °C
CC(C)(O)c1cn(-c2ccc(-c3cccc(S(C)(=O)=O)c3)cc2)c(C(C)(C)c2ccccc2Cl)n1,ΔTm,[1],-1.7 °C
same,ΔTm,[2],0.08 °C
same,ΔTm,[3],-0.27 °C
same,ΔTm,[4],-0.99 °C
same,ΔTm,[5],0.15 °C
same,ΔTm,[6],-3.66 °C
CC(=O)c1c(C)c2cnc(Nc3ccc(N4CCN(CCCCNC(=O)COc5cccc6c5C(=O)N(C5CCC(=O)NC5=O)C6=O)CC4)cn3)nc2n(C2CCCC2)c1=O (stereo not drawn),ΔTm,[1],0.12 °C
same,ΔTm,[2],0.59 °C
same,ΔTm,[3],0.26 °C
same,ΔTm,[4],0.7 °C
same,ΔTm,[5],0.16 °C
same,ΔTm,[6],-0.33 °C
N#CN1CC[C@H](C(=O)Nc2nc3c(s2)CN(C(=O)CN=[N+]=[N-])CC3)C1,ΔTm,[1],0.16 °C
same,ΔTm,[2],0.34 °C
same,ΔTm,[3],0.24 °C
same,ΔTm,[4],-0.2 °C
same,ΔTm,[5],0.64 °C
same,ΔTm,[6],-0.99 °C
c1ccc(C(OC2CCN(CCCc3nnn[nH]3)CC2)c2ccccc2)cc1,ΔTm,[1],0.21 °C
same,ΔTm,[2],0.54 °C
same,ΔTm,[3],-0.14 °C
same,ΔTm,[4],0.65 °C
same,ΔTm,[5],-0.05 °C
same,ΔTm,[6],-0.34 °C
Cc1cc(OC2CCS(=O)(=O)CC2)cc(C)c1-c1cccc(COc2ccc(CCC(=O)O)c(F)c2)c1,ΔTm,[1],-0.51 °C
same,ΔTm,[2],-2.34 °C
same,ΔTm,[3],0.59 °C
same,ΔTm,[4],-4.55 °C
same,ΔTm,[5],-0.4 °C
same,ΔTm,[6],-1.9 °C
C[C@@H](Oc1cc(-n2cnc3ccc(OC4CCN(C)CC4)cc32)sc1C(N)=O)c1ccccc1Cl,ΔTm,[1],1.32 °C
same,ΔTm,[2],-0.97 °C
same,ΔTm,[3],0.23 °C
same,ΔTm,[4],1.25 °C
same,ΔTm,[5],0.3 °C
same,ΔTm,[6],0.44 °C
O[C@]1(C(F)(F)F)CCCC[C@H]1Nc1ccc(F)cc1,ΔTm,[1],0.25 °C
same,ΔTm,[2],1.15 °C
same,ΔTm,[3],0.07 °C
same,ΔTm,[4],-0.77 °C
same,ΔTm,[5],0.26 °C
same,ΔTm,[6],0.42 °C
CC[C@H](CC(=O)O)n1c(=O)c2ncccc2n(Cc2cn(C)c3cc(C)cc(C)c23)c1=O,ΔTm,[1],-0.39 °C and 0.26 °C
same,ΔTm,[2],0.68 °C and 0.96 °C
same,ΔTm,[3],0.28 °C and -0.08 °C
same,ΔTm,[4],-0.11 °C and -0.78 °C
same,ΔTm,[5],0.08 °C and 0.23 °C
same,ΔTm,[6],-0.13 °C and 0.01 °C
COc1cc(F)ccc1-c1cc(Nc2cc(CS(C)(=N)=O)ccn2)ncc1F (stereo not drawn),ΔTm,[1],5.35 °C
same,ΔTm,[2],5.7 °C
same,ΔTm,[3],1.19 °C
same,ΔTm,[4],11 °C
same,ΔTm,[5],0.27 °C
same,ΔTm,[6],6.53 °C
O=C(CCCCCCc1ccccc1)c1ncc(-c2ccccn2)o1,ΔTm,[1],0.19 °C
same,ΔTm,[2],0.75 °C
same,ΔTm,[3],0.19 °C
same,ΔTm,[4],-0.85 °C
same,ΔTm,[5],-0.04 °C
same,ΔTm,[6],-0.34 °C
CSc1ccc(C[C@@H](C)C(=O)O)cc1Nc1nc(N2CC[C@H](N(C)C)C2)cc(C(F)F)c1C#N,ΔTm,[1],0.42 °C
same,ΔTm,[2],0.56 °C
same,ΔTm,[3],0.3 °C
same,ΔTm,[4],0.05 °C
same,ΔTm,[5],0.24 °C
same,ΔTm,[6],0.19 °C
COc1cc(Nc2cnc(C#N)c(O[C@H](C)CN(C)C)n2)ncc1-c1cnn(C)c1,ΔTm,[1],3.91 °C
same,ΔTm,[2],0.23 °C
same,ΔTm,[3],2.14 °C
same,ΔTm,[4],3.03 °C
same,ΔTm,[5],0.5 °C
same,ΔTm,[6],1.18 °C
Cc1cc2nc(N3CCC(C(=O)NC4CCCC4)CC3)n(C(C)C)c2cc1C,ΔTm,[1],0.22 °C
same,ΔTm,[2],0.23 °C
same,ΔTm,[3],0.04 °C
same,ΔTm,[4],0.31 °C
same,ΔTm,[5],0 °C
same,ΔTm,[6],0.01 °C
O=C(Cc1ccccc1)Nc1nnc(N2CC[C@@H]3[C@H]2CN3c2cccnn2)s1,ΔTm,[1],0.18 °C
same,ΔTm,[2],0.43 °C
same,ΔTm,[3],-0.16 °C
same,ΔTm,[4],-0.46 °C
same,ΔTm,[5],0.3 °C
same,ΔTm,[6],-0.66 °C
COc1c(NC(=O)c2cc3cccc(Oc4ccnc(C(=O)N5CCN(C)CC5)c4)c3n2C)cc(C(C)(C)C)cc1NS(C)(=O)=O,ΔTm,[1],0.38 °C
same,ΔTm,[2],-0.2 °C
same,ΔTm,[3],0.73 °C
same,ΔTm,[4],-0.6 °C
same,ΔTm,[5],0.86 °C
same,ΔTm,[6],-1.1 °C
